The results in this text go back to PubChem BioAssay (NCI).

The structures appear in SMILES notation. Compounds without any hit were thinned out: in the full panel of roughly 83,000, 20% have a hit.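 Single-dose data. Exposure time 48 hours. Values below 10 considered active.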 A number with no mark means an inactive call. Calls of active or inactive are those of the source.

Among the test systems are HCT-15 colon; HT29 colon; SNB-19 CNS; U251 CNS; PC-3 prostate; SK-MEL-5 melanoma; UACC-62 melanoma; LOX IMVI melanoma; SK-MEL-28 melanoma.
Test in all cases: NCI-60 one-dose screen, 48 h (100 = growth as untreated, 0 = no growth, -100 = all killed)
What all share (settings): 10 µM unless noted

With `C/C(=C(/c1ccc(O)cc1)c1ccc(Cl)cc1)c1ccccc1`, the growth in the test with HCT-15 colon was -81.9% (active); in the test with HT29 colon, -66.6% (active); in the test with SNB-19 CNS, -86.2% (active); in the test with U251 CNS, -94.6% (active); in the test on PC-3 prostate it was -74.6% (active); in the test with SK-MEL-5 melanoma, -98.9% (active). The growth in the test with UACC-62 melanoma is -94.5% (active); in the test on LOX IMVI melanoma, -95.7% (active); in the test on SK-MEL-28 melanoma, -96.3% (active).

Regarding `CN1CCN(Cc2ccc(NC(=O)c3cncc(C#Cc4c(N)ncc5ccc(C#N)cc45)c3)cc2C(F)(F)F)CC1`, the growth in the test with HCT-15 colon is -81.8% (active); with HT29 colon, -75.7% (active); in the test with SNB-19 CNS it was -79.1% (active); in the test with U251 CNS it was -69.4% (active); with PC-3 prostate, -52.1% (active); in the test on SK-MEL-5 melanoma it was -35.5% (active). Moreover, the growth with UACC-62 melanoma was -68.5% (active); with LOX IMVI melanoma it was -79.8% (active); in the test on SK-MEL-28 melanoma, -78.7% (active).

As to `CCCCCCNC(=O)Oc1ccc(/C(=C(\C)c2ccccc2)c2ccc(OCCN(CC)CC)cc2)cc1`, the growth was 4.48% (active) with HCT-15 colon; -16.1% (active) in the test on HT29 colon; 63.6% in the test on SNB-19 CNS; 38.2% with U251 CNS; 45.4% in the test on PC-3 prostate; 41.9% with SK-MEL-5 melanoma. The growth with UACC-62 melanoma is 18.4%; with LOX IMVI melanoma, 67.8%; with SK-MEL-28 melanoma, 61.1%.

As to `O=[N+]([O-])c1cccc(-c2nc3sccn3c2-c2ccnc(NCCCNS(=O)(=O)c3cccc(F)c3)n2)c1`, the growth with HCT-15 colon was 2.21% (active); in the test on HT29 colon, 21.3%; in the test on SNB-19 CNS it was 41.2%; with U251 CNS, 39.8%; in the test on PC-3 prostate, -14% (active); in the test with SK-MEL-5 melanoma, -71.2% (active). Further, the growth in the test on UACC-62 melanoma was -37.8% (active); in the test with LOX IMVI melanoma, -17.6% (active); in the test with SK-MEL-28 melanoma, -4.71% (active).

For `Brc1cccc(-c2nc(-c3ccc4c(c3)OCCO4)co2)c1`, the growth in the test on HCT-15 colon was 34.5% [25 µM]; in the test on HT29 colon, 17.1% [25 µM]; in the test on SNB-19 CNS, 63.1% [25 µM]; in the test on U251 CNS, 43.3% [25 µM]; in the test on PC-3 prostate, 74% [25 µM]; with SK-MEL-5 melanoma, 57.6% [25 µM]. Besides, the growth in the test with UACC-62 melanoma was 44.6% [25 µM]; in the test on LOX IMVI melanoma, 45.4% [25 µM]; in the test on SK-MEL-28 melanoma it was 72.9% [25 µM].

On to `C=C1CC2(OC1=O)C(=O)N(CCCCCCCCCCCCN1C(=O)C3(CC(=C)C(=O)O3)c3ccccc31)c1ccccc12` (stereo not drawn), for which the growth is 65% in the test with HCT-15 colon; 86.7% in the test on HT29 colon; 89.5% in the test with SNB-19 CNS; 74.3% with U251 CNS; 64.7% with PC-3 prostate; 86.4% in the test on SK-MEL-5 melanoma. Further, the growth in the test with UACC-62 melanoma is 78.9%; in the test on LOX IMVI melanoma it was 4.86% (active); with SK-MEL-28 melanoma, 89.3%.

For `CC(C)(C)n1cc(-c2ccnc(NCCNS(=O)(=O)c3ccccc3)c2)c(-c2cccc(O)c2)n1`, the growth in the test with HCT-15 colon was 9.17% (active); in the test on HT29 colon it was 15.6%; with SNB-19 CNS, 80.8%; in the test on U251 CNS, 52%; in the test with PC-3 prostate, 41.5%; in the test on SK-MEL-5 melanoma, 23.2%. Further, the growth in the test on UACC-62 melanoma was 70.1%; in the test on LOX IMVI melanoma, 20.4%; in the test on SK-MEL-28 melanoma, 60.4%.

For the compound `Nc1c(C(=O)Nc2ccccc2)sc2nc3c(cc12)CN(CCc1ccccc1)CC3`, the growth is 107% in the test on HCT-15 colon; 104% with HT29 colon; 95.4% in the test with SNB-19 CNS; 91.3% in the test with U251 CNS; 88.1% in the test with PC-3 prostate; 92.9% in the test with SK-MEL-5 melanoma. Also, the growth with UACC-62 melanoma is 86.4%; with LOX IMVI melanoma, 87.5%; with SK-MEL-28 melanoma, 106%.

Consider `S=c1[nH]nc(CSc2ncnc3c2c(-c2ccccc2)cn3-c2ccc(Cl)cc2)o1`, for which the growth in the test on HCT-15 colon was 117%; in the test with HT29 colon, 107%; in the test on SNB-19 CNS, 94.6%; in the test on U251 CNS, 93.8%; in the test on PC-3 prostate, 88.1%; in the test with SK-MEL-5 melanoma it was 104%. In addition, the growth is 89.1% in the test with UACC-62 melanoma, 90.2% in the test on LOX IMVI melanoma and 115% in the test with SK-MEL-28 melanoma.

Regarding `CC[C@]12C=CCN3CC[C@@]4(c5ccc(OC)cc5N(C)[C@H]4[C@@](O)(C(=O)OC)[C@@H]1OC(=O)CCC(=O)N[C@@H](Cc1c[nH]c4ccccc14)C(=O)OC)[C@@H]32`, the growth is 97.2% with HCT-15 colon; 89.1% in the test on HT29 colon; 96.3% with SNB-19 CNS; 99.3% in the test with U251 CNS; 80.5% in the test on PC-3 prostate; 90.4% in the test with SK-MEL-5 melanoma. Besides, the results for the growth in the test with UACC-62 melanoma, in the test on LOX IMVI melanoma and in the test on SK-MEL-28 melanoma were 92%, 84.1% and 37.6%, respectively.

As for `COc1ccc(C2c3ccc4ccccc4c3Oc3ncnc(N)c32)cc1` (stereo not drawn), the growth was 88.5% with HCT-15 colon; 104% in the test with HT29 colon; 91.2% in the test with SNB-19 CNS; 92.8% in the test with U251 CNS; 71.9% with PC-3 prostate; 85.5% in the test on SK-MEL-5 melanoma. Besides, the results for the growth in the test with UACC-62 melanoma, in the test on LOX IMVI melanoma and in the test with SK-MEL-28 melanoma were 66.9%, 76.5% and 91.9%, respectively.

In the case of `O=C1/C(=C/c2ccc(F)cc2)CN(C(=O)CCN2CCC(=NO)CC2)C/C1=C\c1ccc(F)cc1`, the growth in the test on HCT-15 colon is -58% (active); in the test with HT29 colon, -76.2% (active); with SNB-19 CNS, -37.9% (active); in the test with U251 CNS it was -65.1% (active); in the test on PC-3 prostate it was -23.9% (active); with SK-MEL-5 melanoma, -89.6% (active). In addition, the growth in the test on UACC-62 melanoma was -67.2% (active); in the test on LOX IMVI melanoma it was -89.6% (active); in the test on SK-MEL-28 melanoma, -59.1% (active).
